# Measurements reported in PubChem BioAssay (Tox21).
# Inconclusive results are not listed. The source made the active and inactive calls. Calls follow the shape of the dose curve; as a rule, active = well fitted inhibition curve with a large enough effect in the repeat runs; inconclusive = weak or mixed curves; inactive = flat fitted curve, though single readings scatter.
# Molecular target: Luciferin 4-monooxygenase (Photinus pyralis) (UniProt P08659)
# Assay: qHTS assay to identify small molecule inhibitors of firefly luciferase (AID 1224835); also: nearly all actives have a fitted effect of over 25% in size
# Settings: purified P. pyralis luciferase, luminescence inhibition; series mostly up to 115 µM; activity change, negative = inhibition: at the top concentration
# Text: U.S. Tox21 Program National Center for Advancing Translational Sciences [NCATS] NIH Chemical Genomics Center [NCGC] U.S. Environmental Protection Agency [EPA] National Institutes of Environmental Health Sciences [NIEHS] National Toxicology Program [NTP] U.S. Food and Drug Administration [FDA] Tox21 Assay Overview: Firefly (Photinus pyralis) luciferase is one of the most commonly used transcriptional reporters. Firefly luciferase reporter-gene assays are generally considered one of the most sensitive assay types (Wood, 1995; Wood, 1998). However, it was initially observed, in 1991, by Thompson et al., that compounds that resemble the substrates of firefly luciferase (FLuc) can act as competitive inhibitors of the enzyme, and that these compounds, upon interaction with luciferase in the cell, can actually stabilize the protein and increase its half-life. Previous profiling work by other groups to determine the prevalence of compounds that affect FLuc enzymatic activity (PubChem AID 411) identified that ~3% of the MLSMR library (then at ~72K) inhibited FLuc. […] Thus the Tox21 10K library is profiled for activity against FLuc using a biochemical assay of purified FLuc and KM concentrations of FLuc substrates (D-luciferin and ATP).
# These assay plates were then treated with 23nL of compound or DMSO using a Kalypsys pin tool, which allows for delivery of a 6-point interplate titration of each compound to the assay plate (quantitative HTS.) 1 uL of firefly luciferase mix (containing 50 mM Tris acetate, pH 7.6, 0.04 uM P. pyralis luciferase, 0.01% Tween, 0.05% BSA and dH2O) was then delivered by FRD to each well. Luciferase activity was then measured using a ViewLux CCD imager.
# % is scaled to controls: 0 for no effect and ±100 for the full control effect; potency is read from the fitted curve at half-maximal effect.
# Chain of Luciferin 4-monooxygenase (Photinus pyralis) (P08659 whole entry, looked up): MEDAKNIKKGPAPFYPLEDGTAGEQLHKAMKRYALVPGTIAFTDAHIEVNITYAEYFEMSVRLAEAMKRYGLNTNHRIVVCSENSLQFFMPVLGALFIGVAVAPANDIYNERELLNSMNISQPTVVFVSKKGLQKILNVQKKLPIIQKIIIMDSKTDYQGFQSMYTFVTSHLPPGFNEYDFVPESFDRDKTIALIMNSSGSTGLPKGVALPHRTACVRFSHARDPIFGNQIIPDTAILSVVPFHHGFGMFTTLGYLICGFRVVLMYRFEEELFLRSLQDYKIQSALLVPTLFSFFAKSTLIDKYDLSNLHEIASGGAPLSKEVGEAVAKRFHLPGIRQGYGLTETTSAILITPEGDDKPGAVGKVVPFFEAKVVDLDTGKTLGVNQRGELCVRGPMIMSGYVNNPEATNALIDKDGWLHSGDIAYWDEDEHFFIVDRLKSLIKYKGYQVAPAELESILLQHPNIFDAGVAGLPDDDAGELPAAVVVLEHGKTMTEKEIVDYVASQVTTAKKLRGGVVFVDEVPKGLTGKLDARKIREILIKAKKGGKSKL
Compound,"activity change, negative = inhibition",Potency
O=[N+]([O-])c1ccc(O)cc1C(F)(F)F,1.92% (inactive),
CCCCCCCC,0.298% (inactive),
COC(C)=O,4.05% (inactive),
CNc1ccc([N+](=O)[O-])cc1,,40 µM (active)
CC[N+](CC)(CC)CCOc1ccc(/C=C/c2ccccc2)cc1,-5.03% [at 52.9 µM] (inactive),
CC1=CCC(=C(C)C)CC1,2.62% (inactive),
Cc1cc(=O)oc2cc(O)cc(O)c12,-2.47% (inactive),
CC(N=C(NC#N)Nc1ccncc1)C(C)(C)C (stereo not given),1.83% [at 52.9 µM] (inactive),
C=Cc1ccccc1C=C,1.7% [at 300 µM] (inactive),
O=c1[nH]c2ccccc2n1CCCN1CCN(C(c2ccccc2)c2ccccc2)CC1,-0.579% [at 52.9 µM] (inactive),
Cc1ccc(C(C)C)cc2c(C)ccc1-2,6.9% [at 52.9 µM] (inactive),
CCC(=O)OC(=O)CC,0.486% (inactive),
CC[N+](CC)(CC)CCOC(=O)C(C1CCCC1)C1CCCC1,7.75% [at 52.9 µM] (inactive),
O[C@@H]([C@H](O)[C@H](O)CBr)[C@H](O)CBr,0.524% (inactive),
C=CC(=O)OCCOC(=O)C=C,2.38% (inactive),
CC(=O)CC(=O)Nc1ccc(S(=O)(=O)O)cc1,-1.63% (inactive),
CCc1cccc(CC)c1NC(=O)CN(CC(=O)O)CC(=O)O,-0.4% [at 52.9 µM] (inactive),
O=S(=O)(O)c1ccccc1/C=C/c1ccc(-c2ccc(/C=C/c3ccccc3S(=O)(=O)O)cc2)cc1,,57.2 µM (active)
CN1CCCCC1CCN1c2ccccc2Sc2ccc(S(C)=O)cc21 (stereo not given),2.11% [at 52.9 µM] (inactive),
CC(C)(C)c1ccc(C(O)CCCN2CCC(C(O)(c3ccccc3)c3ccccc3)CC2)cc1 (stereo not given),5.79% [at 52.9 µM] (inactive),

Compound,"activity change, negative = inhibition",Potency
CCCCCC(C)OC(=O)COc1ccc(Cl)c2cccnc12 (stereo not given),2.18% (inactive),
COC1=C(OC)C(=O)C(CCCCCCCCCCO)=C(C)C1=O,-8.59% [at 52.9 µM] (inactive),
C=CCn1c(=O)n(CC=C)c(=O)n(CC=C)c1=O,15.5% (inactive),
O=c1oc2cc(O)ccc2c2oc3cc(O)ccc3c12,,19.2 µM (active)
CC(CCc1ccccc1)NCC(O)c1ccc(O)c(C(N)=O)c1 (stereo not given),1.7% (inactive),
CCC(CC)C(C)CCOC(C)=O (stereo not given),-0.3% (inactive),
C=CC(C)(CCC=C(C)C)OC=O (stereo not given),5.61% (inactive),
CCn1c2ccccc2c2cc([N+](=O)[O-])ccc21,-4.12% (inactive),
O=c1[nH]c(=O)n([C@H]2C[C@H](O)[C@@H](CO)O2)cc1F,3.95% [at 52.9 µM] (inactive),
CC[C@H](C)COC(=O)/C=C/c1ccc(N=Cc2ccc(OC)cc2)cc1,,4.47 µM (active)
CC(C)Cn1cnc2c(N)nc3ccccc3c21,5.54% [at 23.6 µM] (inactive),
CN(C)[C@@H](CCOc1cccc2ccccc12)c1ccccc1,2.05% [at 52.9 µM] (inactive),
CN(C)Cc1cc(C(C)(C)C)c(O)c(C(C)(C)C)c1,-0.831% (inactive),
Oc1ccccc1O,,inactive
COCCOc1cc2cc(C(=O)NC3CCN(C(C)C)CC3)n(CC(=O)Nc3ccc(Cl)cn3)c2cn1,-2.26% (inactive),
CC(=O)OCC=C(C)C,-0.0582% [at 52.9 µM] (inactive),
C#C[C@]1(OC(C)=O)CC[C@H]2[C@@H]3CCC4=C/C(=N/O)CC[C@@H]4[C@H]3CC[C@@]21CC,-1.17% [at 52.9 µM] (inactive),
O=C(O)c1cc(O)c2ccccc2c1O,,31.7 µM (active)
CCCCCCC1CCCC(=O)O1 (stereo not given),1.97% (inactive),
Clc1nnc(Cl)c2ccccc12,-0.799% (inactive),
